Assay outcomes deposited in PubChem by National Center for Advancing Translational Sciences (NCATS).
Methyltransferases = Primary Screen for Target Class Profiling of Small Molecule Inhibitors of Methyltransferases | calls only at 40 µM | purified enzyme, MTase-Glo SAH luminescence; hits give low values | AID 1745853, 2022 | 25,000 tested, 3.9% active; call rule not given here
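Each enzyme was reacted with SAM and its substrate, with compounds tested once at 40 uM; SAH formed was read by MTase-Glo luminescence.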
Calls only; n = inactive; + = active, no number. This excerpt belongs to a sample that is enriched for hits.

SMILES | Methyltransferases
C=C1C(O)CC2C(C(=O)O)=COC(O[C@@H]3O[C@H](COC(=O)c4ccc(O)cc4)[C@@H](O)[C@H](O)[C@H]3O)C12 (some centres not stated) | n
CCCn1c(=O)c2ccc(C(=O)NC(C)CC)cc2n2c(=O)n(CC(=O)Nc3cccc(CC)c3)nc12 (configuration not stated) | n
CCC(C(=O)N1CCN(c2ccccc2)CC1)n1ccc2cc(S(=O)(=O)N3CCCCC3)ccc21 (configuration not stated) | n
CC(C)c1cc(CNc2nc(Nc3cc(C4CC4)[nH]n3)cc(N3CCN(C)CC3)n2)on1 | +
CC(CCc1ccc(O)cc1)O[C@@H]1O[C@H](CO[C@@H]2OC(CO)[C@H](O)[C@H]2O)[C@@H](O)[C@H](O)[C@H]1O (some centres not stated) | n
COc1ccc(C(=O)N[C@@H]2CN(C(=O)Nc3cccc(C(F)(F)F)c3)CCC[C@H]2O)cc1 | n
Cc1[nH]c2ccccc2c1CCNCc1ccc(/C=C/C(=O)NO)cc1 | +
CCN1C(=O)c2cc(C(=O)NCCCOC)nn2CC1(C)C(=O)NC1CCCC1 (configuration not stated) | n
O=C(O)COCCN1CCN([C@H](c2ccccc2)c2ccc(Cl)cc2)CC1 | n
COc1cccc(CN2C(=O)c3ccc(-c4ccccc4)n3CC2(C)C(=O)NC2CCCC2)c1 (configuration not stated) | n
NS(=O)(=O)c1cccc2c1c([N+](=O)[O-])cc1nc(O)c(O)nc12 | +
COc1ccc(CN2C(=O)c3ccc(-c4ccco4)n3CC2(C)C(=O)NC2CCCC2)cc1 (configuration not stated) | n
Cc1ccc(Cl)cc1Nc1nn2c(=O)c3ccc(C(=O)NC4CCC(C)CC4)cc3nc2s1 (configuration not stated) | n
NC(=O)c1cccc2[nH]c(-c3ccc([C@@H]4CCCN4)cc3F)nc12 | +
CC1(C)CCCC2(C)C1C(OC(=O)/C=C/C=C/C=O)C=C1COC(=O)C12O (configuration not stated) | n
Cc1nnc(-c2cc(-c3ccccc3Oc3ccccc3)ccn2)n1C | n
CCCn1c(=O)c2ccccc2n2c(=O)n(CC(=O)Nc3cccc(F)c3)nc12 | n
CC(C)N(C[C@H]1O[C@@H](n2cnc3c(N)ncnc32)[C@H](O)[C@@H]1O)C1CC(CCc2nc3ccc(C(C)(C)C)cc3[nH]2)C1 (some centres not stated) | +
COc1ccc2c(c1)c(NC(C)=O)c1n2CC(C)(C(=O)NC2CCCC2)N(CCC(C)C)C1=O (configuration not stated) | n
CC1CCC(NC(=O)C2(C)Cn3c(cc4sccc43)C(=O)N2Cc2ccccc2)CC1 (configuration not stated) | n
NS(=O)(=O)c1ccc(Nc2nc(OCC3CCCCC3)c3[nH]cnc3n2)cc1 | +
CCc1ccccc1NC(=O)CSc1nnc2n(Cc3ccc(F)cc3)c(=O)c3ccccc3n12 | n
CCCn1c(=O)c2ccc(C(=O)NC3CCCC3)cc2n2c(=O)n(CC(=O)c3cccc(OC)c3)nc12 | n
NC(N)=NC(=O)c1cnn(-c2cccc3ncccc23)c1C1CC1 | +
O=C1N[C@@H]2CCN(C(=O)c3ccc(-c4ccccc4)cc3)[C@@H]2C(=O)N1Cc1ccccc1 | n
SMILES | Methyltransferases
CCc1ccccc1NC(=O)CN(C)S(=O)(=O)c1ccc2[nH]c3c(c2c1)CCCC3 | n
Cc1cc(C)cc(NS(=O)(=O)c2ccc3[nH]c4c(c3c2)CCCC4)c1 | n
CC(C)OCCCn1c(=O)c2ccccc2n2c(-c3ccc(O)cc3)nnc12 | n
CC1(C(=O)NC2CCCCC2)Cn2c(ccc2-c2ccco2)C(=O)N1Cc1cccnc1 (configuration not stated) | n
Cc1cc(-c2cc(OC(=O)c3ccccc3)ccc2Cl)cc2nnc(Nc3ccc(OCCN4CCCC4)cc3)nc12 | n
COc1ccc2c(OCc3nnc4ccc(-c5ccccc5)nn34)ccnc2c1 | n
CCc1ccccc1NC(=O)Cn1nc2n(C)c(=O)c3ccc(C(=O)NC4CCCCC4)cc3n2c1=O | n
Cc1ccc(Cn2c(=O)c3ccccc3n3c(=O)n(CC(=O)Nc4ccccc4F)nc23)cc1 | n
C=C1C(=O)O[C@H]2[C@H]1[C@@H](OC(=O)C(C)CO)C[C@@]1(C)[C@H](O)CCC(=O)[C@H]21 (some centres not stated) | n
Cc1cc(C)cc(NS(=O)(=O)c2cc3[nH]c(=O)[nH]c3cc2C)c1 | n
COC(=O)c1cc2n(n1)CC(C)(C(=O)NC1CCCCC1)N(c1ccc(C)cc1C)C2=O (configuration not stated) | n
CC1(C)[C@@H](O)CC[C@]2(C)[C@H]3CC=C4[C@@H]5C[C@](C)(C(=O)O)CC[C@]5(C)CC[C@@]4(C)[C@]3(C)CC[C@@H]12 | +
Nc1nc(N)c(N=O)c(OCC2CCCCC2)n1 | n
CC1(C(=O)NCc2ccccc2Cl)Cn2cnc(C(=O)NCc3cccc(F)c3)c2C(=O)N1C1CC1 (configuration not stated) | n
CN1C(=O)c2cc(C(=O)NCc3ccc(F)cc3)nn2CC1(C)C(=O)NC1CCCCCC1 (configuration not stated) | n
Cc1ccc2c(c1)c(-n1cccc1)c1n2CC(C)(C(=O)NCCC(C)C)N(Cc2cccs2)C1=O (configuration not stated) | n
CC(C)Cc1ccc(S(=O)(=O)NCCn2cnc3ccccc32)cc1 | n
CCN(CC)CCNC(=O)CCCc1nnc2n3nc(-c4ccccc4)nc3c3ccccc3n12 | +
CC(C)CCC1(O)C(=O)C(C)(C)C(O[C@@H]2O[C@H](CO)[C@@H](O)[C@H](O)[C@H]2O)C(C)(C)C1O (some centres not stated) | +
CCOc1ccc(C2c3cccn3-c3sc4c(c3CN2C(=O)Nc2cc(F)ccc2F)CCCC4)cc1 (configuration not stated) | n
CCOc1ccc(CNC(=O)c2cc3n(n2)CC(C)(C(=O)NCc2ccc(C)cc2)N(C)C3=O)cc1OC (configuration not stated) | n
CC/C=C\CCO[C@@H]1O[C@H](CO)[C@@H](O)[C@H](O)[C@H]1O | +
CC(C)NC(=O)c1ccc2c(=O)n(C(C)C)c3nn(CC(=O)c4ccc(Cl)cc4)c(=O)n3c2c1 | n
CSc1cccc(N2C(=O)CSc3c(c4ccccc4n3C)C2C(=O)NCc2ccccc2)c1 (configuration not stated) | n
COc1cc(/C=C/C(=O)O[C@H]2[C@H](OC(=O)/C=C/c3cc(OC)c(O)c(OC)c3)O[C@H](CO[C@@H]3O[C@H](CO)[C@@H](O)[C@H](O)[C@H]3O)[C@@H](O)[C@@H]2O)ccc1O | +
SMILES | Methyltransferases
CC(C)CCn1c(=O)c2ccc(C(=O)NC(C)C)cc2n2c(=O)n(CC(N)=O)nc12 | n
O=C(Cn1c(=O)oc2cc(S(=O)(=O)NCc3ccccc3)ccc21)NCCCc1ccccc1 | n
CC1(C(=O)NC2CCCCCC2)Cn2c(cc3occc32)C(=O)N1Cc1cccnc1 (configuration not stated) | n
COCCCNC(=O)C1(C)Cn2nc(-c3ccccc3)cc2C(=O)N1c1ccc2c(c1)OCO2 (configuration not stated) | n
CCOC(=O)c1cc2n(n1)CC(C)(C(=O)NC1CCCCC1)N(c1ccccc1OC)C2=O (configuration not stated) | n
CCC(C)NC(=O)c1ccc2c(=O)n(C(C)C)c3nn(CC(=O)Nc4ccc(C)cc4C)c(=O)n3c2c1 (configuration not stated) | n
CC(=O)NC1CCN(Cc2cn(-c3ccc(C)cc3)nc2-c2cccc(C)c2)C1 (configuration not stated) | n
CC1=NOC2(CCN(C(=O)c3ccccc3)C2)C1 (configuration not stated) | n
CCc1cccc(NC(=O)Cn2nc3n(CC(C)C)c(=O)c4ccc(C(=O)NCC(C)C)cc4n3c2=O)c1 | n
CC(C)NC(=O)c1ccc2c(=O)n(Cc3ccccc3)c3nn(CC(=O)NC4CCCCC4)c(=O)n3c2c1 | n
